# DAX1 inh-1 – DAX1 (NR0B1) inhibitors, primary screen, cell-based, HEK293, Gal4-DAX1, luciferase luminescence. Nuclear receptor subfamily 0 group B member 1 (Homo sapiens), P51843. inhibition, % at 6.75 µM. HEK293 Gal4-DAX1 luciferase reporter. AID 504766, 2011. hit rate 0.99% among 340,000;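 active = inhibition above the mean over all tested compounds plus 3 SD, cut at about 4.2% in these data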;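 note: inhibition shows as a rise in luminescence from relieved DAX1 repression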
# hcDAF12 agonist – H. contortus DAF-12 nuclear receptor activators, primary screen, cell-based, luminescence, HEK293, lit1-tk-luc reporter; HEK293 hcDAF-12 lit1-tk-luc reporter; 0% DMSO, 100% Δ7-dafachronic acid; activation, % at 6.8 µM; hit rate 1.4% among 370,000;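 active = activation above the mean of all tested compounds plus 3 SD, cut at about 5.5% in these data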
# Rev-erbA mod – modulators of Rev-erb alpha DNA binding, primary screen, biochemical, FITC-DNA, fluorescence polarization, uHTS. Nuclear receptor subfamily 1 group D member 1 (Homo sapiens), P20393. Rev-erbα–FITC-DNA binding, 90 min. activity, % at 10 µM. hit rate 0.79% among 370,000. AID 1259318, 2017;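 active = activity above about 14%, limit read from the data; passing the limit was not always enough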
# Target sequence (P20393 whole entry, looked up): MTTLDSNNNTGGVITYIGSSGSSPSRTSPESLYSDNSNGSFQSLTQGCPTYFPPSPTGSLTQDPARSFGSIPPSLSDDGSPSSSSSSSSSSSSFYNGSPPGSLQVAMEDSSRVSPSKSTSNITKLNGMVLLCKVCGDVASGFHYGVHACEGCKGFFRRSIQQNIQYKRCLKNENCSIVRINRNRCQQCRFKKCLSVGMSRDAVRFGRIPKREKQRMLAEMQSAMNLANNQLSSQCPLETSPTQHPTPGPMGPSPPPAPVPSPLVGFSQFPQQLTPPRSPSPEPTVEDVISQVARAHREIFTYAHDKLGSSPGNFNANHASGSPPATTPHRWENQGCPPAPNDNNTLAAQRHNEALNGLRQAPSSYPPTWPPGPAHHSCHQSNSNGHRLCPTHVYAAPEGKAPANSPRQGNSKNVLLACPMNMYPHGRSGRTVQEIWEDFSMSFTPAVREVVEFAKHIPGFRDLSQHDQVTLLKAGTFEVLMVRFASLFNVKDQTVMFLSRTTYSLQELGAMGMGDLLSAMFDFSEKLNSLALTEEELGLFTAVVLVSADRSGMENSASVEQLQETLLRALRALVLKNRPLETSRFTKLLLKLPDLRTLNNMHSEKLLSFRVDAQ
# hgDAF-12 ag – H. glycines DAF-12 receptor agonists, primary screen, cell-based, luminescence, HEK293, GAL4 fusion, UAS-luciferase. activation, % at 6.8 µM. AID 687014, 2013. HEK293 GAL4-hgDAF12 UAS-luciferase reporter, agonist luminescence; normalized to butyrate control. hit rate 1.8% among 370,000;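 active = activation above a cutoff set at the mean of all screened compounds plus 3 SD, cut at about 10% in these data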
# ssDAF-12 act – S. stercoralis DAF-12 nuclear receptor activators, primary screen, cell-based, luminescence, HEK293, GRIP1 co-expression, lit1-tk-luc; activation, % at 6.8 µM; HEK293 ssDAF-12/GRIP1 lit1-tk-luc reporter; % of 3 µM dafachronic acid response; Nuclear hormone receptor DAF-12 (Strongyloides stercoralis); hit rate 1% among 370,000;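 active = activation above the mean over all tested compounds plus 3 SD, cut at about 0.9% in these data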
# DAX1 inh-2 – DAX1 (NR0B1) inhibitors on StAR promoter, primary screen, cell-based, luminescence, SF-1 (NR5A1), full-length DAX-1 | inhibition, % at 6.8 µM | HEK293T StAR-luciferase reporter, SF-1/DAX-1 repression relief | hit rate 1.1% among 370,000 | AID 652010, 2013;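 active = inhibition above the mean over all tested compounds plus 3 SD, cut at about 3.6% in these data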;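 note: higher inhibition means more luminescence from relief of DAX-1 repression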
# Numbers stand for hits; . = inactive; / = not tested or not shown. Hits are enriched below; roughly 4.8% of the tested compounds scored in any of these assays.
SMILES,DAX1 inh-1,hcDAF12 agonist,Rev-erbA mod,hgDAF-12 ag,ssDAF-12 act,DAX1 inh-2
COc1ccccc1N1CCN(C(=O)CCc2ccccc2)CC1,.,.,.,.,.,.
O=C(COc1ccccc1Br)NC1CC1,.,.,.,.,.,.
NNC(=O)c1nc[nH]c1C(=O)Nc1ccccn1,4.3,.,.,.,.,.
Cn1c(Cl)c(C(=O)Nc2ccccc2)c2ccccc21,.,6.5,.,.,.,.
O=C(NC1=NCCS1)c1cccc(Br)c1,7.7,.,.,11.0,.,.
CSCC[C@H](N)C(=O)O,/,/,.,/,/,/
COc1ccc(OC)c(/C=C/C(=O)Nc2ccc3c(c2)CCC3)c1,.,.,.,.,.,.
S=c1[nH]nc(-c2cc(-c3ccccc3)n[nH]2)n1N=Cc1c[nH]c2ccccc12,/,.,.,.,.,.
Brc1ccc(-c2cn3c(n2)SCC3)cc1,.,.,.,11,.,.
CC1CCc2c(sc3ncn(CC(=O)N=Nc4c(O)[nH]c5ccccc45)c(=O)c23)C1 (stereo not given),4.6,.,.,.,.,.
CN(C)CCCNC(=O)CC1C[C@H](C(=O)N2CCOCC2)[C@@]2(CCC3CCCC3)c3[nH]c4ccccc4c3CCN2C1=O (stereo not given in full),4.3,.,.,.,.,3.7
O=C(Nc1cnc2ccccn2c1=O)c1ccc(Cl)cc1,.,.,.,13,.,.
COc1cc(-c2coc3c(C(=O)Nc4ccc(C(C)C)cc4)cccc23)ccc1O,/,5.6,.,.,0.9,4.0
COc1ccccc1Cc1c(-c2ccc(C)cc2)nc2ccc(Cl)cn12,/,.,.,.,.,3.9
CN(Cc1nc(-c2ccccc2)no1)C1CCOCC1,4.8,.,.,11,.,.
COC(=O)c1cc2c(c3c4cc(F)ccc4n(S(=O)(=O)c4cccc(C)c4)c13)C(=O)N(Cc1ccc(C(F)(F)F)cc1)C2,/,.,.,.,.,.
COc1ccc2c(c1)CN1C(=O)N(Cc3ccc(F)cc3)S(=O)(=O)CC21 (stereo not given),/,.,.,.,.,.
CCCCN1CCN(C(=O)c2cn(C(C)c3ccccc3)nn2)CC1 (stereo not given),/,.,.,.,.,.
COCCCNC(=O)C[C@H]1C[C@@]2(C(=O)OC)C(=C[C@H](C(C)C)O[C@@H]2C2CC2)N(Cc2cccc3ccccc23)C1=O,/,.,.,.,.,.
COc1ccc(-c2c(Cc3ccccc3)nc(NC(=O)c3ccccc3)n2C)cc1,/,.,.,.,.,.
Cc1ccccc1NC(=S)NCCc1ccccc1,.,.,.,.,.,.
Cc1ccc(NC(=O)C2CCCN(c3nnc(-n4cccc4)s3)C2)cc1C (stereo not given),/,.,.,.,.,.
CC(C)(O)C(=O)N=Nc1c(O)[nH]c2ccccc12,.,.,.,10,.,.
O=C(Cn1cnc2ccccc2c1=O)c1ccccc1,.,.,.,.,.,.
CCCCS(=O)(=O)N1CCCc2nc(-c3ccc(F)cc3)ccc21,/,.,.,.,.,.
SMILES,DAX1 inh-1,hcDAF12 agonist,Rev-erbA mod,hgDAF-12 ag,ssDAF-12 act,DAX1 inh-2
Cc1ccccc1NC(=O)c1cccc(C(=O)Nc2ccccc2C)n1,.,.,.,.,.,.
COc1cccc(OCc2cc(C(=O)N3CCNC(=O)C3Cc3ccccc3)no2)c1 (stereo not given),.,.,.,.,.,4.2
C=C[C@@]1(C)CC(=O)[C@]2(O)[C@@]3(C)[C@@H](O)CCC(C)(C)[C@@H]3[C@H](OC(C)=O)[C@H](O)[C@@]2(C)O1,.,.,.,.,.,.
Nc1ccc(-c2nnc(-c3ccc(N)cc3)o2)cc1,4.4,.,.,.,.,.
CC(=O)Cn1nnc2sc(-c3ccccc3)cc2c1=O,.,.,.,13,.,.
O=C(Nc1ccc(Cl)c(Cl)c1)c1ccc(Cl)c(Cl)c1,.,.,.,13,.,.
Cc1nnc(NCc2ccco2)s1,.,.,.,.,.,.
Cc1cc(C(=O)NC2CCCCCC2)c2ccccc2n1,.,.,.,.,.,.
S=C(NC12CC3CC(CC(C3)C1)C2)N1CCCC1,.,.,.,.,.,.
Nc1ccn([C@@H]2O[C@H](C(=O)N3CCN(CCO)CC3)[C@@H](O)[C@H]2O)c(=O)n1,/,.,.,.,.,.
COc1cccc(C(=O)Nc2cccc(-c3ccc(N4CCOCC4)nn3)c2)c1,.,.,.,.,.,4.0
O=C(Nc1ccncc1)c1cc(-c2ccc(Cl)cc2)nc2ccccc12,/,.,.,.,.,.
O=c1cc(-c2cccs2)oc2ccc(Cl)cc12,5.3,.,.,.,.,.
Cc1cccc(NC(=O)c2cc3ccccc3c(=O)o2)n1,6.5,.,.,.,.,.
Cc1cc(OCC(=O)N(C)Cc2ccccc2)ccc1Br,.,.,.,.,.,.
Cc1cc([N+](=O)[O-])ccc1NC(=O)c1cncc(Br)c1,.,.,.,.,.,.
O=C(Nc1nnc(SCC(=O)N2CCCc3ccccc32)s1)c1ccc2ccccc2c1,.,.,.,.,.,.
Cc1ccc(C(=O)Nc2ccc(Nc3ccccc3)cc2)c(Cl)c1,.,.,.,.,2.0,.
COc1ccc(C(O)c2nc(-c3cnc4ccccc4c3)cs2)cc1 (stereo not given),/,.,.,.,.,.
COc1ccc(C(=O)COC(=O)c2cccs2)cc1,.,.,.,11.3,.,3.7
COC(=O)C1=C(C)N(Cc2ccccc2C(F)(F)F)C(=NCc2ccc(OC)cc2)NC1c1ccc(F)cc1 (stereo not given),/,.,.,.,.,.
Cn1/c(=N\NC(=O)c2ccccc2Cl)sc2ccccc21,.,.,.,12,.,.
CC1=C(C(=O)Nc2ccccn2)C(c2ccccc2Cl)NC(=S)N1 (stereo not given),.,.,.,11,.,.
O=C(Cc1ccccc1[N+](=O)[O-])NCCc1ccc(F)cc1,.,.,.,.,5.1,.
CC(C)Sc1nnc(NC(=O)c2ccco2)s1,.,.,.,.,1.8,.
COC(=O)[C@]12C[C@H](CC(=O)N3CCC(c4ccccc4)CC3)C(=O)N(Cc3cccc4ccccc34)C1=C[C@H](COCc1ccccc1)O[C@@H]2C,/,.,.,.,.,.
